In the OligoGym collection:
Further: reference of the scale not given here.

The sequences below were run against ZFAND2A (assay: pooled miR-30 sensor sort-seq; sequence = guide strand). Details: shRNA.
For TTGGGCACATACCATCTGCAGC, the sensor-assay potency score (higher = more potent) was -1.16.
Sequence TTTTACTGGAAGAAAATCTAGC has a sensor-assay potency score (higher = more potent) of -0.26.
TACTGGGACGAGCACATCCTTC was tested, and the sensor-assay potency score (higher = more potent) was -1.34.
For TTACAGAGTGGGCATACTGGGA, the sensor-assay potency score (higher = more potent) was -0.899.
For TTCTGAACAATGCTTCCCCAAA, the sensor-assay potency score (higher = more potent) was -1.18.
TCTCTTTCTTCTTGCAGCCCTC gave a sensor-assay potency score (higher = more potent) of -1.15.
Sequence TACCATCTGCAGCATCTCTTTC has a sensor-assay potency score (higher = more potent) of -0.989.
In the case of TTTCTGAACAATGCTTCCCCAA, the sensor-assay potency score (higher = more potent) is reported as -0.747.
TTCTCTTTCTTCTTCCCAGGGT was tested, and the sensor-assay potency score (higher = more potent) was 0.483.
TACTGGAAGAAAATCTAGCTGC gave a sensor-assay potency score (higher = more potent) of 0.313.
For AGTCTTTTCTGAACAATGCTTC, the sensor-assay potency score (higher = more potent) was -1.25.

Each sequence was assayed against ZFAND6 in the same assay as above. Details: shRNA.
Sequence TTCCTGCACATGAAACAGCGAT has a sensor-assay potency score (higher = more potent) of -1.19.
For TCTACCATTACTACTATTCTGT, the sensor-assay potency score (higher = more potent) was 0.0585.
TTTCTCAGCAGCATCGGCTTTG gave a sensor-assay potency score (higher = more potent) of -0.787.
For TAGAGTCTAATGCTGACTGGGC, the sensor-assay potency score (higher = more potent) was -0.0965.
TTTTCACCAACAACTACTGGAT was tested, and the sensor-assay potency score (higher = more potent) was -0.128.
In the case of TACTACTATTCTGTCTTTGAAG, the sensor-assay potency score (higher = more potent) is reported as -0.924.
Sequence TAGATGAAGATGTAGAGTCTAA has a sensor-assay potency score (higher = more potent) of -0.473.
TTGTGTACATCTGAGTAACGGT was tested, and the sensor-assay potency score (higher = more potent) was -0.562.
AAGATGTAGAGTCTAATGCTGA gave a sensor-assay potency score (higher = more potent) of -0.785.
TAGCATACTGAACACATGCCAT gave a sensor-assay potency score (higher = more potent) of -0.592.
Sequence TTATTCTACCATTACTACTATT has a sensor-assay potency score (higher = more potent) of -1.18.
Sequence TTCCATAAAATCCACAGCCAGT has a sensor-assay potency score (higher = more potent) of -1.07.

Each sequence was assayed against ZFHX4 in the same assay as above. Details: shRNA.
For TTGATCTTGCAGTGTGTCGGGG, the sensor-assay potency score (higher = more potent) was 0.234.
TTCTTCTGTACCTTCTGCCTGT showed a sensor-assay potency score (higher = more potent) of 0.382.
TTTGTTACCAATACTATCGGTG showed a sensor-assay potency score (higher = more potent) of -0.044.
TTTATTTCTCTGTCGTTCCTTA gave a sensor-assay potency score (higher = more potent) of 0.274.
Work on TAACATTTCACATTCTTGCATG yielded a sensor-assay potency score (higher = more potent) of -0.369.
TTGAAGTTCAGCTTCACTCAGT showed a sensor-assay potency score (higher = more potent) of 0.0714.
With TAGAGCTACTATCACTTCCTAC the sensor-assay potency score (higher = more potent) was -0.103.
TTTGTCATCGCAGACCTCCGTG was tested, and the sensor-assay potency score (higher = more potent) was -0.26.
With TTGCTTGTTCGAATGTACCGTT the sensor-assay potency score (higher = more potent) was 0.0955.
Sequence TTGCTCTCTGACATCTTGCTAG has a sensor-assay potency score (higher = more potent) of -0.546.
Work on ATCGCTAACACAACCATCGAAT yielded a sensor-assay potency score (higher = more potent) of -0.685.
In the case of TTTGTTGCTGAGGACGTCCTGA, the sensor-assay potency score (higher = more potent) is reported as -0.337.

What follows are sequences tested against ZFP62 in the same assay as above. Details: shRNA.
With TAATTTCTTAACAGCATTGGTT the sensor-assay potency score (higher = more potent) was -0.651.
For ATACATAAGGTCTCTCTCCGGT, the sensor-assay potency score (higher = more potent) was 0.0569.
With TTGAGTGTGAGATGTAGGCTTT the sensor-assay potency score (higher = more potent) was -0.179.
